Assay results as given in ChEMBL document CHEMBL3988442, “University of Dundee, Small-Polar-MMV Screening Library” (2021).
About 13,000 (27%) of roughly 48,000 compounds showed an effect of 50% or more. This is one part of the list.

The molecules below were run on Wolbachia pipientis (assay: Anti-Wolbachia Cell-Based Screen). Settings: 5 µM.
Type: functional
Design: scale not given: in the data most compounds retested in dose-response had high values

Structure (SMILES) | Percent Effect [%]
CC(=O)NC1CCN(C(=O)Nc2cccc(C(F)(F)F)c2)CC1 | -0.6218
CN(C)c1cc(C(=O)N2CCCC2c2cnn(C)c2)ccn1 (stereo unspecified) | 118.6
CCOCC1CN(C(=O)CC2=CCCCC2)Cc2nnn(C)c21 (stereo unspecified) | 41.96
CC(C)CNC(=O)N1CCC2(CC1)OC(C(N)=O)Cn1ccnc12.O=C(O)C(F)(F)F (stereo unspecified) | 99.99
N#Cc1cc(N2CCC(CS(N)(=O)=O)CC2)nc2ccccc12 | -7.143
O=C(NCCOc1ncc(Cl)cc1Cl)c1ccoc1 | 25.9
COc1cccc(CN2CCCCCC2c2cccs2)c1OC (stereo unspecified) | 128.6
C=C1C(C)(C)[C@H]2CC[C@]1(C(=O)N1CCC(Cn3cc(CO)nn3)CC1)C2 | 87.91
Cc1ncsc1C(=O)N1CCC(Nc2cccnn2)CC1 | -12.54
CCC(CNC(=O)NCc1cc[nH]n1)N1CCCC1 (stereo unspecified) | 2.082
COc1cc(C(=O)N2CCC3(CC2)Nc2ccccc2NC3=O)ccn1 | 31.29
Cc1noc(C)c1CC(=O)NCC(C)N1CCOCC1 (stereo unspecified) | 8.973
CC1=NN(c2ccc(C(=O)OCCNC(=O)c3ccncc3)cc2)CC1 | 6.071
CC(=O)N1CCO[C@@H]2CN(Cc3ccccc3F)C[C@@H]2C1.O=C(O)C(F)(F)F | 102.5
COc1cccc2c1OCC(C(=O)NCCn1nc(C)c(Cl)c1C)C2 (stereo unspecified) | -38.77
Cc1ccc(N2CCC3(CCN(Cc4ccccn4)CC3)CC2)nn1 | 3.728
COc1ccc(-c2cnc(CN3CCn4c(C)nnc4C3)o2)cc1 | -11.18
CCC(CC)C(CNC(=O)Nc1cc(C)nn1C)N1CCOCC1 (stereo unspecified) | -3.913
CCCOC1CCCN(C(=O)c2csc(S(N)(=O)=O)c2)C1 (stereo unspecified) | 6.923
CN(Cc1nnc(-c2cccs2)o1)Cc1nc2c(s1)CCCC2 | -3.278
O=C1NC2(CCN(C/C=C/c3ccccc3)CC2)CC1c1ccccc1 (stereo unspecified) | 1.619
Cc1nc(Nc2ncccn2)cc(C2CCCN2Cc2ncc[nH]2)n1 (stereo unspecified) | 97.78
O=C(CCc1ccco1)N1CCc2[nH]nc(COc3ccccc3)c2C1 | 91.35
Cc1cc(C)n(CC2CCCN2C(=O)c2cccc3[nH]ncc23)n1 (stereo unspecified) | -3.123
COC(=O)CCC(=O)Nc1ccc(Br)c(C)n1 | -4.996
CC(O)CN1CCN(C(=O)c2cccc3[nH]ncc23)CC1 (stereo unspecified) | 5.765

Structure (SMILES) | Percent Effect [%]
Cc1nc(C(NC(=O)CN(C)C(C)C)c2ccccc2F)no1 (stereo unspecified) | -8.62
CC(c1ccc(C(=O)NCCc2nc(N)cc(O)n2)o1)N1CCCCC1 (stereo unspecified) | 6.141
CCc1[nH]c2c(CNc3cncc(C(=O)N(C)C)n3)cc(F)cc2c1C | -5.745
O=C(c1ccccn1)N1CCN(c2ccc(-n3cccc3)nn2)CC1 | 9.922
COCC1CC2(CCN(Cc3ccccn3)CC2)CN1c1ncccn1.O=C(O)C(F)(F)F.O=C(O)C(F)(F)F.O=C(O)C(F)(F)F (stereo unspecified) | 0.4015
O=C(CC1OCCc2ccccc21)NCC1(O)CCCCC1 (stereo unspecified) | -10.96
CN1CCN(C(=O)c2cn(-c3ccc(C(F)(F)F)cn3)nn2)CC1 | -7.593
CCCSc1ncc(C2CC(=O)NCc3nc4ccccn4c32)cn1 (stereo unspecified) | 2.221
CCn1cc(CN2CCCN(C(=O)c3c(C)oc(C)c3C)CC2)cn1 | 105.9
CCn1nc(CC(C)C)cc1C(=O)NCCS(=O)(=O)N(C)C | 162.2
COc1ccc(N(Cc2ccco2)C(=O)C2CCCO2)cc1F (stereo unspecified) | 12.44
CCSc1nc(N)c(NC(=O)c2ccc(C)cc2)c(=O)[nH]1 | -2.31
O=C(CCOc1ccccc1)N1CCC(Nc2cccnn2)CC1 | -3.199
Cc1cc(C(=O)N2CCCC2)ccc1NCCO | -9.298
CCN(C)C(=O)C1(c2ccc(F)cc2F)CCC1 | -1.611
Cc1ccsc1CNC(=O)Cc1c(C)nc2c(c1C)c(=O)[nH]n2C | -0.5496
CCn1c(C2CCCN2Cc2noc(C(C)(C)C)n2)nc2ccccc21 (stereo unspecified) | 117.3
CC(c1ccc(Cl)cc1)N1CCN(CCS(C)(=O)=O)CC1 (stereo unspecified) | 6.907
Cn1ncc2cnn(CC(O)COCc3ccccc3Cl)c2c1=O (stereo unspecified) | -6.755
Cn1ccc(C(=O)Nc2cc(F)ccc2OCC2CCCO2)cc1=O (stereo unspecified) | 108.3
CCn1nc(C)c(CCNC(=O)c2cccc(NCC(=O)O)c2)c1C | -5.115
Cc1ccc(CNC(=O)Cc2c(C)nc3c(c2C)c(=O)[nH]n3C)cc1 | 114.9
CN1CCN(C)C2(CCN(Cc3ccc(C4CCCCO4)o3)CC2)C1 (stereo unspecified) | 27.87
Cc1nc2c(c(=O)[nH]1)CN(Cc1ccc3c(c1)CCCN3C)CC2 | 56.56
Cc1nc2c(c(=O)[nH]1)CCN(Cc1ccc3c(c1)CCCN3C)C2 | 94.44
Cc1nc(C)c(C(=O)N2CCc3cc(F)ccc3C2C)o1 (stereo unspecified) | -9.87

Structure (SMILES) | Percent Effect [%]
Cc1ccc(CN2CCCC3(CCN(Cc4ccc(C)o4)C3)C2)o1 (stereo unspecified) | 14.2
CSc1nccc(NCc2cc3n(n2)CCCN(S(C)(=O)=O)C3)n1 | 18.18
CC(=O)N1CCC2(CC1)CC(C(C)C)=NO2 | 118.9
CCCOC1CCCN(C(=O)Cn2cccc(C(F)(F)F)c2=O)C1 (stereo unspecified) | -4.197
Cc1nc(-c2cccc(N3CCC(NC4CCSC4)CC3)c2)cs1 (stereo unspecified) | -11.84
Cc1[nH]c2ccccc2c1-c1ccnc(NC[C@H](O)CO)n1 | 2.314
CCCc1nc(C(=O)N2CCCn3nc(CCC(=O)O)cc3C2)cs1 | -10.82
Cc1csc(N(C)C(=O)C2CC(=O)N(CCc3ccccc3)C2)n1 (stereo unspecified) | 4.812
O=C(CN1CCOC(Cn2cccn2)C1)NC1CCN(C2CC2)CC1 (stereo unspecified) | -5.348
Cc1ccc(CS(=O)(=O)CC(=O)NCc2ccccc2F)cc1 | -26.12
CS(=O)(=O)N1CCc2[nH]cnc2C12CCN(C1CCOCC1)CC2 | 0.6109
O=C(c1ccc[nH]1)N1CCOCC12CCCC2 | 75.31
Cc1cc(C)c2c(N3CCN(C(=O)N4CCOCC4)CC3)ncnc2n1 | 86.86
CCN(CCO)C(=O)c1cc(Cn2c(C)nc3ccccc32)[nH]n1 | 148
Cl.NC(=O)COc1ccc(CNCc2ccc(F)c(F)c2)cc1 | -10.35
CC(=O)NCCC1CCCCN1S(=O)(=O)c1ccc2ccccc2c1 (stereo unspecified) | 104.3
Cc1cc(S(=O)(=O)N2CC[C@@H](O)C2)c(Cl)cc1F | 1.456
Cc1ccc(S(=O)(=O)N(C)CC(C)O)c(F)c1 (stereo unspecified) | 4.809
Cc1cccc(CN2Cc3[nH]nc(COCCO)c3C2)n1.O=C(O)C(F)(F)F | -6.746
O=C(NC[C@H]1OC[C@@H](NCc2ccccc2)[C@@H]1O)Nc1ccc(F)cc1 | -15.63
CN(C)Cc1nnc(C(=O)N(C)Cc2ccc(C(F)(F)F)cc2)o1 | -9.605
COC[C@H]1CCCN1c1nccc(-c2cnn(-c3ccccc3C)c2)n1 | 94.7
Cc1cc(C)n(CC2CCCN2C(=O)c2cnn(C)c2C2CC2)n1 (stereo unspecified) | -2.201
CN(Cc1cccnc1)[C@@H]1CN(Cc2ccccn2)[C@@H]2CCCO[C@H]12 | 150.6
